Screen size: about 310,000 compounds; about 14,000 (4.5%) showed an effect of 50% or more. The effect is printed as a negative number. Many of the other results were omitted from the sample, so strong results are more common in it than they were.
These compounds were tested against human ether-à-go-go-related gene (hERG) potassium channel (human, UniProt Q12809) (assay: primary screen, population patch clamp on CHO cells stably expressing hERG; higher = less effect of the substance).
Chain of human ether-à-go-go-related gene (hERG) potassium channel (Q12809 whole entry, looked up): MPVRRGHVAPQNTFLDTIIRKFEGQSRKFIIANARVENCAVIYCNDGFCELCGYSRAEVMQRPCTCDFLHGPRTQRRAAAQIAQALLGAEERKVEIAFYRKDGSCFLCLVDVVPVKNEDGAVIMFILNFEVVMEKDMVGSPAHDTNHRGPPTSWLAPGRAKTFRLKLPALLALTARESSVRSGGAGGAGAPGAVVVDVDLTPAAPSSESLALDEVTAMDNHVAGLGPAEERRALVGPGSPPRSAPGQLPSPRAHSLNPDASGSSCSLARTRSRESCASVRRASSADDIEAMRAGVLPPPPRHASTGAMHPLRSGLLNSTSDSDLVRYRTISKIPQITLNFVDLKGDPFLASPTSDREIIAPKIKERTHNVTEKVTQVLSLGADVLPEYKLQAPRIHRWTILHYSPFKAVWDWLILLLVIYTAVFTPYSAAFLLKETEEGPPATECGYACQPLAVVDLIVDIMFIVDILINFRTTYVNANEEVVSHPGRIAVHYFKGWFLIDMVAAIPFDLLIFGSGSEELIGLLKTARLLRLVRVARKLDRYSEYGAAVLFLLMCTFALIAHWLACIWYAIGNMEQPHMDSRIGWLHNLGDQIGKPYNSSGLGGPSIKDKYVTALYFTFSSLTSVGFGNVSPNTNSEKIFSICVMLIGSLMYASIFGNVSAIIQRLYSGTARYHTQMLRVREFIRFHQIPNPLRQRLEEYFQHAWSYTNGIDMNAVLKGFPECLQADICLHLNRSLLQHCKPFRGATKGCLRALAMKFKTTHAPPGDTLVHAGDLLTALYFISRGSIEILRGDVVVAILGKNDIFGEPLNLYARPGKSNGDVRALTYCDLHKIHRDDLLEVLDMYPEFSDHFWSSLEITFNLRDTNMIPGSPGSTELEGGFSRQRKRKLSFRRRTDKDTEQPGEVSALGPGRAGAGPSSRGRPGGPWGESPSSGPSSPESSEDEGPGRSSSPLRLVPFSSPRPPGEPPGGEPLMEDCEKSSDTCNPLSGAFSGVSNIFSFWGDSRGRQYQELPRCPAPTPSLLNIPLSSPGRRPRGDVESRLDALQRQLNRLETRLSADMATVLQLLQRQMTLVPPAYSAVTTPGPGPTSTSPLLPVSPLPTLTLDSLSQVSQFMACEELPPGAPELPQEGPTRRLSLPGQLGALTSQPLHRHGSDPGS
For CC(C)C(=O)NC(=S)Nc1ccccc1C(F)(F)F, the “hERG current change (%, negative = inhibition) at 10uM” value was 10.4%.
In the case of COc1ccc(NC(=O)CS(=O)CC(=O)Nc2ccc(-n3cnnn3)c(C)c2)cc1 (centres unmarked), the “hERG current change (%, negative = inhibition) at 10uM” value is reported as 12.4%.
With O=C(NCc1ccco1)c1ccc2c(=O)n(Cc3ccco3)c(SCC(=O)N3CCCC3)nc2c1 the “hERG current change (%, negative = inhibition) at 10uM” value was -76.4%.
COc1cc(S(=O)(=O)N2CCN(C)CC2)c(OC)cc1Cl was tested, and the “hERG current change (%, negative = inhibition) at 10uM” value was 13.2%.
In the case of Cn1c2ccccc2c(=O)c2ccc(C#CC3(O)CCCCC3)cc21, the “hERG current change (%, negative = inhibition) at 10uM” value is reported as 1.63%.
With CCOC(=O)N1CCN(C(=O)/C(=C/c2ccccc2OC)NC(=O)c2ccccc2)CC1 the “hERG current change (%, negative = inhibition) at 10uM” value was -37.9%.
In the case of CC(C)OCCCNC(=S)N1CCC(C(=O)c2ccc3c(c2)OCCO3)CC1, the “hERG current change (%, negative = inhibition) at 10uM” value is reported as -22.9%.
In the case of N=c1n(CC(=O)c2ccc(Br)cc2)c2ccccc2n1Cc1ccccc1.[Br-], the “hERG current change (%, negative = inhibition) at 10uM” value is reported as -9.25%.
Cc1cc(C)cc(CC2CC(=O)N(c3ccc([N+](=O)[O-])cc3)C2=O)c1 (centres unmarked) was tested, and the “hERG current change (%, negative = inhibition) at 10uM” value was 9.78%.
In the case of O=S(=O)(Nc1ccc(-c2ccc3nncn3n2)cc1)c1ccc(Cl)s1, the “hERG current change (%, negative = inhibition) at 10uM” value is reported as -19.2%.
For CC(=O)Nc1ccc(C(=O)NNC(=O)c2ccccc2-n2cccc2)cc1, the “hERG current change (%, negative = inhibition) at 10uM” value was 6.54%.
With COc1cc(C(=O)NC(=S)Nc2ccc3c(c2)OCO3)cc(OC)c1OC the “hERG current change (%, negative = inhibition) at 10uM” value was 12.1%.
In the case of CN(C)CCCN(C(=O)c1ccc(S(=O)(=O)N(C)Cc2ccccc2)cc1)c1nc2cc3c(cc2s1)OCO3.Cl, the “hERG current change (%, negative = inhibition) at 10uM” value is reported as -51.7%.
Cc1ccc(S(=O)(=O)NC(=O)Nc2ccc(C)cn2)cc1 was tested, and the “hERG current change (%, negative = inhibition) at 10uM” value was 14.6%.
In the case of CCN(CC(=O)NCc1ccc(F)cc1)C(=O)c1ccc(COc2ccccc2)cc1, the “hERG current change (%, negative = inhibition) at 10uM” value is reported as -47.9%.
O=[n+]1c2c(n([O-])c3cc(Br)ccc31)CCC2 was tested, and the “hERG current change (%, negative = inhibition) at 10uM” value was -2.98%.
For COc1ccc(Nc2nc(N)nc(CN3CCOCC3)n2)cc1, the “hERG current change (%, negative = inhibition) at 10uM” value was -5.46%.
For CCNC(=O)NC(=O)COC(=O)c1ccccc1SCC(=O)NC(=O)NCC, the “hERG current change (%, negative = inhibition) at 10uM” value was 3.64%.
With COc1cc(C(=O)OC(C)C(=O)NC(=O)NC2CCCCC2)ccc1OC(F)F (centres unmarked) the “hERG current change (%, negative = inhibition) at 10uM” value was -51.2%.
CS(=O)(=O)Nc1cccc(C2=NN(S(C)(=O)=O)C(c3ccccc3)C2)c1 (centres unmarked) was tested, and the “hERG current change (%, negative = inhibition) at 10uM” value was -30.9%.
In the case of Cc1ccc(C(=O)Nc2ccccc2N2CCN(C(=O)C(C)C)CC2)cc1C, the “hERG current change (%, negative = inhibition) at 10uM” value is reported as -18.7%.
In the case of CCC1CSC(Nc2ccc(C(=O)/C=C/c3ccc(OC)c(OC)c3)cc2)=N1 (centres unmarked), the “hERG current change (%, negative = inhibition) at 10uM” value is reported as -52.4%.
In the case of COc1ccc(C)cc1NC(=O)C(=O)N/N=C(\C)CC(=O)Nc1cccnc1, the “hERG current change (%, negative = inhibition) at 10uM” value is reported as 2.77%.
With COc1ccc(NC(=O)OCCN2CCN(Cc3ccccc3)CCC2=O)cc1 the “hERG current change (%, negative = inhibition) at 10uM” value was -9.25%.
In the case of Cc1cc(C)cc(NC(=O)CN2C(=O)C3CC=CCC3C2=O)c1 (centres unmarked), the “hERG current change (%, negative = inhibition) at 10uM” value is reported as 4.39%.
In the case of N#CCN1CCN(CC(=O)Nc2ccc(OCc3ccccc3)cc2)CC1, the “hERG current change (%, negative = inhibition) at 10uM” value is reported as -4.27%.
For Cc1ccc2c(c1)N(C(=O)CCC(=O)N1CCN(c3ccccn3)CC1)CC(C)O2 (centres unmarked), the “hERG current change (%, negative = inhibition) at 10uM” value was -46.1%.
With CN(C)c1ccc(S(=O)(=O)N2CCCCC2)cc1NC(=O)CN1C(=O)NC2(CCCC2)C1=O the “hERG current change (%, negative = inhibition) at 10uM” value was 8.25%.
O=c1[nH]c(O)c(C=Nc2ccccc2Oc2ccccc2)c(=O)[nH]1 was tested, and the “hERG current change (%, negative = inhibition) at 10uM” value was 15.9%.
With O=C(CN1CCN(C(=O)C2COc3ccccc3O2)CC1)Nc1ccccc1 (centres unmarked) the “hERG current change (%, negative = inhibition) at 10uM” value was -66.2%.
With O=C(CCCCCN1C(=O)CCC1=O)Nc1ccc2c(c1)OCCO2 the “hERG current change (%, negative = inhibition) at 10uM” value was 8.47%.
Cc1cc(CNC(=O)CC2C(=O)NCCN2Cc2ccccc2C(F)(F)F)nn1C (centres unmarked) was tested, and the “hERG current change (%, negative = inhibition) at 10uM” value was 9.04%.
COc1ccc2sc(N(CCCN(C)C)C(=O)c3ccc(S(=O)(=O)N4CCCc5ccccc54)cc3)nc2c1.Cl was tested, and the “hERG current change (%, negative = inhibition) at 10uM” value was -14.4%.
With Cn1c(=O)c(C(=O)CN2CCN(Cc3ccc4c(c3)OCO4)CC2)c(N)n(Cc2ccccc2)c1=O the “hERG current change (%, negative = inhibition) at 10uM” value was -66.8%.
With O=C(/C=C/c1ccc(OC(F)F)cc1)Nc1cccc(S(=O)(=O)N2CCOCC2)c1 the “hERG current change (%, negative = inhibition) at 10uM” value was 14.2%.
Cc1ccc(N)c(C(=O)CCCCC(=O)O)c1 was tested, and the “hERG current change (%, negative = inhibition) at 10uM” value was 7.01%.
For COc1ccc(C[C@@H]2CN3C(=NC[C@@H]3C)N2C[C@H](C)NC(=O)c2ccc(C)c(Br)c2)cc1, the “hERG current change (%, negative = inhibition) at 10uM” value was -74.8%.
CSc1ncccc1C(=O)Nc1ccc(S(=O)(=O)NC2=NCCCCC2)cc1 was tested, and the “hERG current change (%, negative = inhibition) at 10uM” value was 7.85%.
With Cc1c(NC(=O)c2noc3c2CCc2ccccc2-3)c(=O)n(-c2ccccc2)n1C the “hERG current change (%, negative = inhibition) at 10uM” value was -52.9%.
In the case of Cn1c(SCCc2ccc([N+](=O)[O-])cc2)nccc1=O, the “hERG current change (%, negative = inhibition) at 10uM” value is reported as -59.9%.
With CC1CC(C)CN(CCOc2ccc(Br)cc2)C1.O=C(O)C(=O)O (centres unmarked) the “hERG current change (%, negative = inhibition) at 10uM” value was -60.3%.

Source: article PMC4336329 (PLoS ONE, 2015)
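Also: peak tail current of the secondary pulse compared with the same well before compound.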
